High-throughput results deposited in PubChem by National Center for Advancing Translational Sciences (NCATS).
This is a sample that favours compounds with a hit; in the whole collection about 1.3% have one here.
Glioma ERSR ind: qHTS for Inducers of the Endoplasmic Reticulum Stress Response (ERSR) in Human Glioma: qHTS; Potency, µM, without a hit: top-dose activation, usual class: activators; U87-MG GRP78 promoter luciferase reporter, 16 h; hit rate 0.02% among 420,000; further: potency means the concentration at half of the fitted maximal effect; series mostly up to about 76 µM; % of control where 0% means no effect; nearly all actives have a fitted effect of over 35% in size
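Stably transfected U87-MG glioma cells carrying a GRP78-based luciferase sensor; 16 h compound incubation. Luminescence end-point read 10 min after Bright-Glo addition at room temperature.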
Vif-A3G inh: qHTS for Inhibitors of Vif-A3G Interactions: qHTS; DNA dC->dU-editing enzyme APOBEC-3G (Homo sapiens), Q9HC16; HeLa A3G-eYFP + Vif (tagged APOBEC3G with the HIV-1 protein that degrades it), YFP fluorescence, overnight; Potency, µM (top dose mostly 46.1 µM), for inactives: at the top dose activity, negative = active, hits mostly inhibitors; hit rate 0.076% among 410,000; further: potency means the concentration at half of the fitted maximal effect; on the % scale 0 is the no-effect control and ±100 the full control effect; nearly all actives have a fitted effect of over 60% in size
Target sequence (Q9HC16 whole entry, looked up): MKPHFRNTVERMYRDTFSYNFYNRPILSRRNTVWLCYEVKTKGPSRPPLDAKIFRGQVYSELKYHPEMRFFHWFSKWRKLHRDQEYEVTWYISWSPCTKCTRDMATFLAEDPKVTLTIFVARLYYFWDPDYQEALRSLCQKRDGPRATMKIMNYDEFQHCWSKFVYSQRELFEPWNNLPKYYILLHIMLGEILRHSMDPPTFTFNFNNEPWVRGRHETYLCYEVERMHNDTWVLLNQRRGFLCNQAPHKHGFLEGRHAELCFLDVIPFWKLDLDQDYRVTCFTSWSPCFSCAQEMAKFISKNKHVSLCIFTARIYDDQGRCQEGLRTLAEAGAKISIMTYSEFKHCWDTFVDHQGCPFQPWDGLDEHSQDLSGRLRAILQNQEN
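Read-out is eYFP fluorescence (Ex 488/Em 500-530) from Vif-expressing HeLa A3G-eYFP cells; more signal means A3G escaped Vif-mediated degradation. Cells plated overnight, compound pinned in, incubated overnight at 37 deg C.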
TRPML1 inh: qHTS for Inhibitors of the Human Mucolipin Transient Receptor Potential 1 (TRPML1) | Mucolipin-1 (Homo sapiens), Q9GZU1 | TRPML1-inducible cells, Ca2+ dye fluorescence, FDSS; hits give low values; inhibition of EC80 agonist-evoked calcium signal | activity change, negative = inhibition, % (no concentration beside the values) | hit rate 0.02% among 390,000 | AID 624415, 2012; in the data active means activity change below about -50%; inconclusive means between about -30% and that limit;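 further: stimulus is agonist 54-4 at its EC80 concentration; on the % scale 0 is the no-effect control and ±100 the full control effect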
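TRPML1-DL cells, Tet-induced overnight (~16 h, 37 °C) at 1,500 cells/well, were loaded with Ca8 no-wash dye plus quencher for 45-90 min at room temperature. Compounds were pinned during FDSS kinetic reading; agonist 54-4 at EC80 (4 uM final) then added.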
TRPML1 agonist: qHTS for Agonists of the Human Mucolipin Transient Receptor Potential 1 (TRPML1) | Mucolipin-1 (Homo sapiens), Q9GZU1 | TRPML1-expressing cells, Ca2+ dye fluorescence, FDSS | activation, % (test concentration not listed) | hit rate 0.12% among 410,000 | AID 624414, 2012; in the data active means activation above about 50%; inconclusive means mostly about 30% to 49%; further: 0% is about no effect
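Calcium fluorescence on an FDSS kinetic reader gave the read-out. Tet-induced TRPML1-DL cells were plated overnight, dye-loaded (Ca8 with quencher, 45-90 min, room temperature, dark), then read 110 s after compound addition, and again 110 s after 4uM final 54-4 (EC80).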
Vif-APOBEC3F blk: qHTS for Inhibitors of Vif-A3F Interactions: qHTS | Potency, µM (series often up to 46.1 µM), for the others: at the top dose activity, negative = active | HeLa A3F-eYFP + Vif (tagged APOBEC3F with the HIV-1 protein that degrades it), YFP fluorescence increase | hit rate 0.2% among 390,000 | AID 602313, 2012; further: potency means the concentration at half of the fitted maximal effect; % of control where 0% means no effect; nearly all actives have a fitted effect of over 65% in size
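Fluorescence increase (Ex 488/Em 500-530) after overnight compound treatment at 37 deg C flags inhibition of Vif-driven A3F-eYFP loss in stable HeLa A3F-eYFP/Vif cells seeded overnight beforehand.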
ALOX12 inh: Primary qHTS assay for inhibitors of human arachidonate 12S-lipoxygenase (ALOX12): Round 2. Polyunsaturated fatty acid lipoxygenase ALOX12 (Homo sapiens), P18054. purified 12hLO, xylenol orange hydroperoxide absorbance. Potency, µM (series often up to 108 µM), inactives show at the top dose activity change, negative = inhibition, actives largely listed as inhibitors. hit rate 1.1% among 580,000; further: potency means the concentration at half of the fitted maximal effect; on the % scale 0 is the no-effect control and ±100 the full control effect
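Purified human 12hLO at 150 nM in 25 mM Hepes, 0.01% Triton X-100, pH 7.0, preincubated 15 min at room temperature with compound. Reaction started with 40 uM arachidonic acid, 30 min at room temperature. Hydroperoxide measured by Fe-xylenol orange, 573/405 nm absorbance ratio.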
Active calls of the source: *; ? = inconclusive; . = no result shown; ! = not confirmed by another sample. Unless noted, the call rests on the fitted dose curve; in most records, active means well fitted curve in the direction sought with a large enough effect; inconclusive means small, poorly fitted or top-dose-only effect, or another doubt; inactive means no such curve, though single readings can be large; an effect the other way counts as inactive or inconclusive.

SMILES | Glioma ERSR ind | Vif-A3G inh | TRPML1 inh | TRPML1 agonist | Vif-APOBEC3F blk | ALOX12 inh
O=C(O)CNC(=O)C12CC3CC(CC(C3)C1)C2 | . | . | . | . | . | -39%
O=C(Nc1cc(Cl)ccc1-n1cncn1)C1CC(=O)N(c2ccc3c(c2)OCCO3)C1 (stereo not drawn) | . | . | . | . | . | -3%
Cc1cccc(N(C)C(=O)Cn2nc(-c3ccc(F)cc3)ccc2=O)c1 | . | . | . | . | . | 30%
O=C1C2CC=C(Cl)CC2C(=O)N1CCc1ccccc1 (stereo not drawn) | 4% | 0% | -1 | 2 | -6% | 10µM*
Cc1ccc(NC(=O)/C(C#N)=C/c2ccc(C)s2)c(C)c1 | -2% | 11µM* | -7 | 2 | ? | 6%
Cc1cc(NC(=O)CCc2ncc(-c3ccccc3Cl)o2)no1 | . | . | . | . | . | -21%
Cc1ccc(S(=O)(=O)SCCCSS(=O)(=O)c2ccc(C)cc2)cc1 | -11% | 0% | -13 | 0 | 9% | 1.8µM*
CC1CCc2c(nc3ccc4ccccc4c3c2-c2cccc(O)c2)C1 (stereo not drawn) | . | . | . | . | . | 4.5µM*
CN(Cc1nccn1C)C(=O)c1cc(COc2cccc(C(F)(F)F)c2)on1 | 8% | 6% | -2 | 1 | -1% | 1%
OC(CCN1CC2CCC(CC2)C1)(Cc1ccccc1)c1ccco1 (stereo not drawn) | -4% | -2% | 17 | 1 | ? | 2.5µM*
O=C(CCc1ncc(-c2ccc(Cl)cc2)o1)NCc1cccc(Cl)c1 | . | . | . | . | . | -29%
CC(NC(=O)CSc1ccc2c(c1)OCCCO2)c1cc2ccccc2o1 (stereo not drawn) | . | . | . | . | . | -5%
N#CC1=C(N)Oc2cc(N)ccc2C1c1cccnc1 (stereo not drawn) | -5% | -24% | 26 | 1 | -7% | -7%
Cc1cc(Cl)ccc1OC(C)C(=O)Nc1ccc(S(=O)(=O)N2CCOCC2)cc1 (stereo not drawn) | -8% | 1% | -8 | 1 | -8% | 156%
CCOC(=O)c1c(C)[nH]c(C)c1S(=O)(=O)N(C)CC(=O)Nc1ccc(C(C)C)cc1 | . | . | . | . | . | -11%
Cc1ccc(O)c(C(=O)c2cc(C#N)c(=O)n(-c3nccs3)c2)c1 | 1% | ? | -6 | 63* | ? | ?
O=C(Cn1c(-c2ccccc2)cc2ccccc21)N1CCCCC1 | . | . | . | . | . | 4%
Cc1ccc(Sc2nc3c(c(=O)[nH]c(=O)n3C)n2Cc2cccc(C)c2)cc1 | . | . | . | . | . | 9%
O=C(Nc1ccc(N2CCN(CCOc3ccc(Cl)cc3)CC2)c(C(=O)O)c1)c1ccc(F)cc1 | . | . | 1 | 2 | . | 45µM*
CC(C)NC(=O)[C@@H]1C[C@@H](N)CN1C(=O)c1cccc2ccccc12 | . | . | . | . | . | 1%
Cn1cc(C(=O)C(=O)NCc2ccccc2)c2ccccc21 | . | . | . | . | . | 50%
COc1ccccc1NC(=S)NC(=O)/C=C/c1ccco1 | -1% | -24% | 16 | 1 | -7% | 40µM*
Cc1ccc(OCCCCc2c(C)n[nH]c2C)c(C(C)(C)C)c1 | . | . | . | . | . | 35µM*
COCCCNC(=O)/C(C#N)=C/c1c(C)[nH]c2ccccc12 | . | . | . | . | . | 40µM*
Cc1cc(N2C(=O)CC(N3CCN(c4ccc(C(=O)c5cccs5)cc4)CC3)C2=O)no1 (stereo not drawn) | -1% | 3% | -2 | 0 | -12% | 32µM*
SMILES | Glioma ERSR ind | Vif-A3G inh | TRPML1 inh | TRPML1 agonist | Vif-APOBEC3F blk | ALOX12 inh
CCCCCCSC1=C(C#N)C(=O)NC2(CCCCC2)S1 | ? | 4% | -3 | 0 | 1% | 45µM*
c1ccc(CCNc2nc(-c3c[nH]c4ccccc34)cs2)cc1 | . | . | . | . | . | 45µM*
Cc1ccc(Sc2oc(/C=C(/C#N)c3nc4ccccc4[nH]3)cc2Br)cc1 | . | . | . | . | . | -12%
C=CCc1cc(OC)ccc1OCC(O)CN1CCN(c2ccc(OC)cc2)CC1 (stereo not drawn) | -3% | -1% | -2 | 0 | -5% | 35µM*!
COc1ccc(Cl)cc1Nc1ccc2cc(S(=O)(=O)N3CCCCC3)ccc2n1 | -2% | 2% | 8 | 4 | 3% | 50µM*
c1ccc2c(-c3csc(NC4CC4)n3)c[nH]c2c1 | . | . | . | . | . | -50%
CN(C)C(=S)NC(=S)Nc1ccc2ccccc2c1 | 0% | -12% | -12 | 0 | -19% | 35µM*
CN(C)/C=C/C(=O)c1cnc(-c2ccc(Cl)cc2)s1 | 1% | -1% | -7 | 0 | 6% | 32µM*
O=C1c2c(O)cc(O)cc2O[C@H](c2ccc(O)c(O)c2)[C@H]1O | -1% | 1% | 10 | 1 | 4% | ?
O=S(=O)(Nc1nc2ccccc2nc1N1CCCC1)c1ccc(F)cc1 | . | . | . | . | . | -7%
O=C(NC(=S)Nc1ccc(S(=O)(=O)Nc2nccs2)cc1)c1ccc(F)c(F)c1 | -3% | 1% | 3 | 0 | -4% | 10µM*
Cc1nn(Cc2n[nH]c(=S)n2Cc2ccccc2)c(C)c1Cl | 4% | -1% | -2 | 0 | 5% | 45µM*
CCN(CC)c1ccc(/C=C(\C#N)C(=O)c2ccc(Br)cc2)cc1 | 1% | 5% | -5 | 79* | ? | -23%
O=C(Cn1ccn2nc(-c3ccccc3)cc2c1=O)Nc1cccc(Cl)c1 | . | . | . | . | . | -13%
COc1ccc2sc(/C=C/c3ccccc3O)[n+](C)c2c1 | -3% | -2% | 9 | 0 | ? | 40µM*
COC(=O)CN1CCCC1c1cccs1 (stereo not drawn) | . | . | . | . | . | -20%
COc1cc(OC)cc(C(=O)N2CCC3(CC2)NC(=O)N(c2cccc(F)c2)N3)c1 | . | . | . | . | . | 2.8µM*
CCn1c(SC(C(=O)N2CCCC2)c2ccccc2)nnc1-c1ccccc1OC (stereo not drawn) | . | . | . | . | . | -24%
COc1ccc(Nc2ccc3cc(S(=O)(=O)N4CCCC4)ccc3n2)cc1Cl | -3% | -2% | 16 | 2 | -3% | -14%
c1ccc(-c2cnc(CSc3nnnn3-c3ccccc3)o2)cc1 | . | . | . | . | . | 6%
CC(C)Oc1ccc(C(=O)Nc2ccc(N(C)C)cc2)cc1 | -1% | 1% | 1 | 0 | 0% | -23%
CN(C)c1cc(Cl)c2nonc2c1N | -2% | 0% | 12 | 3 | 11% | 40µM*
CCOC(=O)c1cnc2c(C)c(Cl)ccc2c1NCCCN1CCOCC1 | -3% | 6% | . | . | 4% | 45µM*
Cc1ccc(C)n1C1C(=O)N(Cc2ccc(C(C)C)cc2)c2c(F)cccc21 (stereo not drawn) | . | . | . | . | . | 32µM*
N=C1/C(=C\c2coc3ccccc3c2=O)C(=O)N=C2SC(c3ccncc3)=NN12 | 2% | ? | -14 | 112* | 25µM* | ?
